Screens as filed in PubChem BioAssay.
PLK1 PBD inh: blocks phosphopeptide binding to human PLK1 polo-box domain; Plk1 PBD binding of FITC phosphopeptide, fluorescence polarization; 2.8% of 360,000 active; P53350; Potency, µM, usual class: inhibitors; further: series mostly up to about 57 µM; nearly all actives have a fitted effect of over 65% in size
Target sequence (P53350 whole entry, looked up, the tested form may be a part): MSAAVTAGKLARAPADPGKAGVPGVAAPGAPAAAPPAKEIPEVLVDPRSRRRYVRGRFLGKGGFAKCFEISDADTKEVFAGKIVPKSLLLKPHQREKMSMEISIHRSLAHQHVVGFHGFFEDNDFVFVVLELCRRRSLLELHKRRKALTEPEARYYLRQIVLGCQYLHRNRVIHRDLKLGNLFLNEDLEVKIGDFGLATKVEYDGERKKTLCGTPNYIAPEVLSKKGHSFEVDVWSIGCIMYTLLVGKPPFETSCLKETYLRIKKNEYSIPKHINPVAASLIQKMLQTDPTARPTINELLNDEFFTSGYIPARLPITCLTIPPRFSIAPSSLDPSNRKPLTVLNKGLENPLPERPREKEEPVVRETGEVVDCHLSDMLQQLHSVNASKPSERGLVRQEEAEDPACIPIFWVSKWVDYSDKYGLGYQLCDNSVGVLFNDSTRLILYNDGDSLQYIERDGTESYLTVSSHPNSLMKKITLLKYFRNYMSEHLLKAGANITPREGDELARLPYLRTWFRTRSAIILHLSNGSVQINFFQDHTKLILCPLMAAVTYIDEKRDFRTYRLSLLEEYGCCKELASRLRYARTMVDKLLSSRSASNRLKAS
HP1b binding inh: inhibitors of HP1-beta chromodomain binding to methylated histone tails; P83916; AlphaScreen HP1-beta / biotin-H3K9me3 peptide binding; Potency, µM (titrated, usually from 114 µM), most hits filed as inhibitors; 0.56% of 390,000 active; AID 540317; further: nearly all actives have a fitted effect of over 70% in size
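AlphaScreen: HP1-beta (50 nM) preformed 30 min with biotin-H3(1-18)K9me3 peptide (50 nM) in PBS pH 7.4, 0.01% Tween-20. Compound added for 30 min at RT, then streptavidin donor/nickel chelate acceptor beads (10 ug/mL) for 30 min.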
PI5P4K alpha inh: blocks human PI5P4K alpha kinase activity. PI5P4Kalpha enzyme, ADP-Glo luminescence, 60 min; hits give low values. max response, %. 1.2% of 330,000 active; active means max response of -50% or lower; inconclusive means between -30% and -50%; inactive means -30% or higher; further: value at the top dose of about 77 µM
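ADP-Glo luminescence end-point read after a 60 min room-temperature kinase reaction of PI5P4Kalpha plus substrate, initiated with ATP at 5 microM final. Buffer: 0.038 M HEPES pH 7.4, EGTA, 0.1% CHAPS, 5% DMSO.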
BAZ2B inh: inhibitors of human BAZ2B bromodomain. Q9UIF8. AlphaScreen BAZ2B-H3K14Ac peptide displacement. Potency, µM (highest dose often 114 µM), actives largely listed as inhibitors. 4.4% of 360,000 active. AID 504333; further: nearly all actives have a fitted effect of over 60% in size
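AlphaScreen displacement of biotin-H3(5-23)K14Ac peptide (50 nM final) from BAZ2B (50 nM final) in PBS pH 7.4, 0.01% Tween-20; complex preformed 30 min RT, then compounds (top 110 uM) 30 min RT, beads 20 min dark.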
G9a inh: blocks human histone lysine methyltransferase G9a | G9a H3K9 monomethylation, AlphaScreen, 2 h | Potency, µM (titrated, usually from 102 µM), usual class: inhibitors | 8.8% of 350,000 active | AID 504332; further: nearly all actives have a fitted effect of over 75% in size
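Enzyme 20 nM + cpd, 15 min RT; add b-H3K9 pep 500 nM / SAM 20 uM; 2 h RT; anti-H3K9me1 Ab 0.5 ug/mL + SA donor / anti-rabbit acceptor beads 20 ug/mL each, 10 min; AlphaScreen read.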
JMJD2A Tudor inh: blocks the human JMJD2A Tudor domain; O75164; AlphaScreen JMJD2A-Tudor / H3K4me3 peptide binding; Potency, µM (top dose mostly 114 µM), most hits filed as inhibitors; 4.4% of 390,000 active; further: nearly all actives have a fitted effect of over 50% in size
A number is an active result; - = inactive; ? = inconclusive; . = not tested or not shown; [ ] = another dose, or the depositor's remark. Shown are actives, neighbours in structure and some others; about 12% of the full set was active somewhere. Unless noted, the call rests on the fitted dose curve; in most records, active means well fitted curve in the direction sought with a large enough effect; inconclusive means small, poorly fitted or top-dose-only effect, or another doubt; inactive means no such curve, though single readings can be large; an effect the other way counts as inactive or inconclusive.

SMILES	PLK1 PBD inh	HP1b binding inh	PI5P4K alpha inh	BAZ2B inh	G9a inh	JMJD2A Tudor inh
Cc1ccc(N(Cc2cc(=O)[nH]c3ccccc23)C(=O)C(C)C)c(C)c1	-	-	-	-	?	-
CCCCOc1ccc(Cc2c(COCC)[nH]c(=S)[nH]c2=O)cc1	-	-	-	-	.	-[11.4 µM]
O=C(CN1CCN(c2ccc(F)cc2)CC1)Nc1ccccc1[N+](=O)[O-]	?	50.1µM	-	?	-	?
CC1(C)CSC(=NCCc2ccccc2)N1	-	-	-	-	-	-
COC(=O)c1ccc(C(=O)Nc2ccc(C(C)C)cc2N)cc1	30µM	-	-	-	-	-
Oc1ccc(Cn2ccnc2)c2cccnc12	-	-	-	0.708µM	?	2µM
O=C(Nc1nc(-c2ccccn2)cs1)c1ccc2c(c1)OCCO2	-	-	-	22µM	-	56µM
COc1ccccc1CCC(=O)OCC(=O)c1c(N)n(CC(C)C)c(=O)n(C)c1=O	-	-	-	?	-[0.501 µM]	-
CCC(C)C(CO)NCCCn1cnc2c(SC)ncnc21 (stereo unspecified)	-	.	-	.	.	.
Cc1ccc(C2C(C#N)=C(N)Oc3c2c(=O)n(C)c(=O)n3C)cc1 (stereo unspecified)	-	-	-	-	?	-
CN1CCN(C(=S)NC(=O)c2cccc(S(=O)(=O)N(C)C)c2)CC1	-	-	-	-	14µM	-
COC(=O)c1c(NC(=O)C(=O)N2CCCC2)sc2c1CC(C)(C)OC2	-	-	-	-	-	-
O=C(O)c1ccc(Nc2ncc([N+](=O)[O-])cc2[N+](=O)[O-])cc1	-	-	-	?	45µM	-
COc1cccc(/C=N\NC(=O)c2sc(N)nc2C)c1OC	27µM	-	?	-	-[12.7 µM]	-[11.4 µM]
CC(=O)Nc1ccc(S(=O)(=O)Nc2ncccn2)cc1	-	-	.	.	-	-
Brc1ccc(-c2noc3c2-c2nc(-c4ccccc4)sc2CC3)cc1	-	-	-	.	.	-
CCn1c2ccccc2nc2cc3c(cc21)c(Cl)c(=O)c1ccccc13	?	.	-	.	.	.
Cc1[nH]n(-c2ccccc2)c(=O)c1/C=N/N(c1ccccc1)c1ccccc1	19µM	?	-	?	-[0.501 µM]	40µM
COc1cccc(NC(=O)Cn2c(=O)n(-c3cccc(OC)c3)c(=O)c3c4c(sc32)CCCC4)c1	.	-	.	-	-	-
CCN(CC)c1ccc(NC(=O)CC2Oc3ccccc3NC2=O)c(C)c1 (stereo unspecified)	-	-	-	-	10µM	-
COc1cc(-c2cc(C(=O)NCc3ccco3)c3ccccc3n2)cc(OC)c1OC	-	-	-	-	50µM	-
O=[N+]([O-])c1ccc(NC(=S)NCCc2ccc(Cl)cc2)cc1	-	-	-	?	-	?
COc1cccc(/C=C2\SC(=S)N(NS(=O)(=O)c3ccccc3)C2=O)c1OC	?	-	-60	-	40µM	?
CCCCOC(=O)c1ccc(NC(=O)c2ccc3c(c2)CCN3S(=O)(=O)c2ccccc2)cc1	.	-	.	-	-	-
COc1cc(C(c2c(C)[nH][nH]c2=O)c2c(C)[nH][nH]c2=O)ccc1OS(=O)(=O)c1ccc(C)cc1	?	-	-	-	2.8µM	-
SMILES	PLK1 PBD inh	HP1b binding inh	PI5P4K alpha inh	BAZ2B inh	G9a inh	JMJD2A Tudor inh
C=C(C)C(=O)NNc1ccccc1	-	-	-	-	11µM	-
COc1ccc(CN2CCC(Cc3ccccc3)CC2)c(C)c1C	-	-	-	?	?	28µM
COc1ccc(NC(=O)CSc2ncc3c(n2)-c2cc(Cl)ccc2N(Cc2ccccc2F)S3(=O)=O)cc1	.	-	.	-	-	-
CCOC(=O)C1CCCCN1Cc1cccc(OC)c1OC (stereo unspecified)	-	?	.	?	11.2µM	5.62µM
COc1ccc(Cn2cc(CN3CCOCC3)nn2)cc1	-	.	-	.	.	.
Cc1ccc(NC(=O)C(C)SCc2nc3sc(C)c(C)c3c(=O)[nH]2)nc1 (stereo unspecified)	-	-	-	-	14µM	-
CCc1ccccc1Nc1nc2ccccc2n2cnnc12	.	-	.	-	-	-
O=C(COc1cccc2cccnc12)N/N=C/c1cccn1-c1ccc(F)cc1	-	?	-	28µM	35µM	20µM
Cc1ccc(C(=O)Nc2nnc(S(=O)(=O)N(C)Cc3ccco3)s2)cc1	.	-	.	-	?	-
CN=C1S/C(=C\c2ccc(O)c(OC)c2)C(=O)N1C	-	-	-	.	.	-
O=C(O)CS(=O)(=O)CC(=O)O	-	-	-	79µM	?	?
Cc1ccc2cc(C(c3nnnn3C(C)(C)C)N3CCCCCC3)c(=O)[nH]c2c1 (stereo unspecified)	-	-	.	-	7.9µM	-
CN1C(=O)c2ccccc2C(C(=O)O)C1c1cccc(F)c1 (stereo unspecified)	30µM	-	-	-	-	-[11.4 µM]
O=C(O)CSc1cc(NS(=O)(=O)c2ccc(Cl)cc2)c2ccccc2c1O	1.34µM	20µM	-54.5	50.1µM	3.98µM	25.1µM
CCc1ccc(-n2cc(-c3ccc([N+](=O)[O-])cc3)[nH]c2=S)cc1	-	-	-	-	?	-
O=C(N/N=C/c1cc(Br)c(O)c(Br)c1O)c1cccnc1	-	-	-59	35µM	?	50µM
COc1ccc(C)c2sc(NC(=O)c3ccc(S(=O)(=O)N4CCCCC4)cc3)nc12	.	-	.	-	?	-
Cc1cc2ccccc2nc1SCC(=O)NC1CCCCC1	-	-	-	?	.	-
CC(=O)c1cc(CN2CCN(Cc3ccc(C)cc3)C(CCO)C2)cs1 (stereo unspecified)	-	-	-	-	-	-
CC(C)N=c1scc(-c2ccco2)n1/N=C/c1ccc(O)c(O)c1	-	?	-	31.6µM	?	39.8µM
COc1ccc(N2Cc3ccccc3C2=NC(=O)c2cccc([N+](=O)[O-])c2)cc1	-	-	-	?	20µM	-
O=C(O)Cn1cc(/C=C/[N+](=O)[O-])c2ccccc21	-	-	-	-	56µM	-
O=C(CSC1=NNC(c2ccccn2)S1)Nc1ccc(C(F)(F)F)cc1 (stereo unspecified)	-	-	-	56.2µM	-	39.8µM
CCc1ncc(CO)n1Cc1cccc2ccccc12	-	.	-	.	.	.
Cc1ccc(-c2nc(N)sc2-c2ccc(C)cc2)cc1	-	-	-	?	50µM	?
SMILES	PLK1 PBD inh	HP1b binding inh	PI5P4K alpha inh	BAZ2B inh	G9a inh	JMJD2A Tudor inh
CCNC(=S)NNC(=O)CSc1nc2ccccc2[nH]1	-	-	-	-	44.7µM	-
O=C1CC(SCCc2nc3ccccc3[nH]2)C(=O)N1c1ccc(F)cc1 (stereo unspecified)	-	-	.	-	45µM	-
O=C(CN1C(=O)c2ccccc2Sc2ncccc21)Nc1cccc(C(F)(F)F)c1	.	-	.	-	-	-
CCOc1ccc(Nc2nc3ccccc3n3nnnc23)cc1	-	-	-	-	-	?
CCCCSc1nc2c([nH]1)c(=S)n(C)c(=O)n2C	-	-	-	.	.	-
O=c1[nH]c(C2CCN(S(=O)(=O)c3ccc([N+](=O)[O-])cc3)CC2)nc2c1nnn2Cc1ccccc1	-	-	-	?	-	-
